Source: PubChem BioAssay (National Center for Advancing Translational Sciences (NCATS))
The entries come from a sample that favours hits as a whole.
KDM5B inhibitor: blocks human KDM5B histone demethylase activity. Potency, µM (series often up to 57.7 µM), hits mostly inhibitors. KDM5B demethylase, FDH-coupled NADH fluorescence (FDH is formaldehyde dehydrogenase). AID 1347165. actives 2.6% (n = 220,000); active means well fitted inhibition curve with a large enough effect; further: 0% is about no effect; nearly all actives have a fitted effect of over 70% in size
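KDM5BΔAP (200 nM final) in 50 mM HEPES pH 7.5, 0.01% Tween-20 was preincubated 10 min at RT with compound over a concentration range. Substrate mix (H3K4me3 12.5 µM, α-KG 25 µM, Fe²⁺, ascorbate, NAD⁺, FDH) was added, and NADH fluorescence change over 30 min gave dose-response curves.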
The depositor's hits bear a star; i = inactive. Potency means the concentration at half of the fitted maximal effect.

SMILES | KDM5B inhibitor
C#CCNC(=O)c1onc(-c2ccc(Cl)cc2)c1[C@H](C)O | i
C1=C(c2cc(-c3cccc4[nH]ccc34)cn3cncc23)CCOC1 | 25µM*
C=CCNC(=O)c1ccc2cc[nH]c2n1 | 45µM*
COc1ccc(CN2CCC(C(O)(c3ccccc3)c3ccccc3)CC2)c(OC)c1 | i
CCCN(C)c1nccnc1OC1CCN(C(=O)c2ccc(OC)nc2OC)C1 (centres undefined) | i
CCC(Oc1cccc(Cl)c1)C(=O)O (centres undefined) | i
Cc1nn2c(c1-c1cccnc1N1CCOCC1)N(CCCc1ccccc1)CCC2 | i
NC(=O)c1cccnc1N1CCC2(CCCN(Cc3ccccc3F)C2)C1 (centres undefined) | i
COCC(=O)N1N=C(c2ccc3c(c2)OCO3)CC1c1ccc2nccnc2c1 (centres undefined) | i
N#Cc1cccc(NC(=O)O[C@@H]2CO[C@H]3[C@@H]2OC[C@@H]3n2nnnc2SC2CCCC2)c1 | i
O=C(NCc1ccc2c(c1)OCO2)c1nc(-c2cccnc2)c2cnccn12 | 28µM*
C/C(=N/NC(N)=S)c1ccc(Cl)cc1Cl | i
COC1CCN(c2ccc(-c3nc(COc4ccccc4)no3)cn2)CC1 | 28µM*
Cc1ccc(-c2cnc(CCC(=O)Nc3ccn(C)n3)o2)cc1C | i
Cc1c(C(=O)N2CCC(C(=O)Nc3ccc4c(c3)OCO4)CC2)oc2ccccc12 | i
c1ccc(Cn2ncc3c2CCCC3NCc2cscn2)cc1 (centres undefined) | i
CCCC1CCC(c2ccc(OC(=O)c3cccnc3)cc2)CC1 (centres undefined) | i
O=C(OCc1cccc2ccccc12)c1cnccn1 | i
O=C(NCC1CNCCOC1)c1ccc2nc(-c3ccc(F)cc3)cn2c1 (centres undefined) | 28µM*
CN(C)S(=O)(=O)c1ccc(-c2nc(C#N)c(N3CCCC3)o2)cc1 | i
Cc1ccc(Nc2cc(C)nc3c(C)cc(C)c([N+](=O)[O-])c23)cc1 | i
N#CC1=C(N)N(c2ccccc2C(F)(F)F)C2=C(C(=O)CCC2)C1c1ccsc1 (centres undefined) | i
COc1ccc(C(C)NC(=O)c2noc(-c3ccc[nH]c3=O)n2)cc1OC (centres undefined) | 32µM*
COc1ccc(-c2cc3nc4c(c(=O)n3[nH]2)CN(C(=O)Cc2ccc(NC(C)=O)cc2)CC4)cc1 | 14µM*
CN(C)CCNC(=O)c1ccc2nc(CCc3ccccc3)oc2c1 | i
SMILES | KDM5B inhibitor
O=[N+]([O-])c1ccc(NNS(=O)(=O)c2ccccc2)c([N+](=O)[O-])c1 | i
COc1cccc(/C=C/C(=O)Oc2ccc(C#N)cc2OC)c1 | i
O=C(O)c1cccc(-c2ccc(F)cc2)c1 | i
C#CCNC(=O)c1ccccc1NCC(=O)NC(=O)NCc1ccccc1 | i
O=C(C1CCC(=O)N(C2CCCC2)C1)N1CCN(c2nccs2)CC1 (centres undefined) | i
CCOCCOc1cccc(N)c1 | i
Cc1ccc(-n2nc(C)c([C@@H]3C=C[C@@H](NC(=O)NCc4ccccc4)C3)c2C)cc1Cl | i
CC(NC(=O)C(C)(C)C)C(=O)N1CCN(c2ccccn2)CC1 (centres undefined) | 28µM*
COc1ccc(-c2ccc3nnc(CNC(=O)c4ccc(C)cc4C)n3n2)cc1 | 28µM*
CNC(=O)c1ccccc1NCC(=O)Nc1sc2c(c1C#N)CCCCC2 | i
COc1ccc(C(=O)Nc2cc(NC(=O)c3ccc(Br)o3)ccc2OC)cc1 | i
COc1cccc(-c2nc(-c3c(C)noc3C)cc3c2cc(C)n3C)c1OC | 35µM*
CCN1CCN(CCOc2ccc3cc(-c4ccccc4)c(=O)oc3c2)CC1 | i
Cc1nc2ncnn2c(N2CCCCC2)c1Cc1ccccc1 | i
O=C(NCCO)c1cc2ccccc2[nH]1 | i
FC(F)(F)c1ccnc(N2CCC(OCc3cccnc3)CC2)n1 | i
O=C1CCN(C(=O)COc2ccc(Cl)cc2Cl)c2ccccc2N1 | i
Nc1nnnn1NCc1ccc(-c2ccccc2)o1 | i
CCCc1ccc(OCC)c(-c2csc(N)n2)c1 | i
CC1CCC(NC(=O)c2cc(C3CC3)nc3ccccc23)CC1 (centres undefined) | i
CCOc1ccc(C2Cn3nnc(-c4nc(-c5ccccc5F)no4)c3CO2)cc1 (centres undefined) | i
O=C(Nc1ccc(Cl)cc1)c1nc2c(o1)CCN(Cc1cc(F)ccc1F)CC2 | 32µM*
N#Cc1ccc(CN2CCC3(CC2)COc2ccccc2C(=O)N3)cc1 | i
O=C(CCC(=O)c1ccc2c(c1)OCCCO2)NC1CCCCCC1 | i
Cc1cc(Cn2cc3c4c(cccc42)[C@H](CC(C)C)N[C@H](C(=O)NCc2cncn2C)C3)no1 | i
CCc1ccc2c(Cn3nc(C)c(C)c(C#N)c3=O)cc(=O)oc2c1 | i
COc1cc(-c2cnc3ccccc3c2)cc2c1OCCNC2 | i
O=C(NC[C@H]1O[C@@H](CC(=O)N2CCN(c3ccccc3)CC2)[C@H](O)[C@@H]1O)c1ccccc1 | i
COCCCNC(=O)Cn1ccc2c(Cl)cccc21 | i
